Active and inactive are the calls of the source. Rule for the calls: active = hit-call score of the fitted dose curve at least 0.9, where 1 is the maximum; inactive = score below 0.9.
Test system: rat KATP Antagonism, gene 24521
Experiment: ERF_FR_IC_rKCNJ1: Eurofins (ERF) Potassium Ion Channel Mass Spectrometry Ligand Binding LeadHunter Assay for rat KATP Antagonism
Protocol: ERF_FR_IC_rKCNJ1 is a biochemical, single-readout assay that uses extracted gene-proteins in a cell-free assay. Measurements were taken 1 hour after chemical dosing in a 96-well plate. See KATP Rat Potassium Ion Channel Binding (Antagonist Radioligand) Assay, Cerep.ERF_FR_IC_rKCNJ1 is an assay component calculated from the ERF_FR_IC_rKCNJ1 assay. It is designed to measure radioligand binding using a type of binding reporter as detected by scintillation counting with radiometry technology.Data from the assay component ERF_FR_IC_rKCNJ1 was analyzed at the assay endpoint, ERF_FR_IC_rKCNJ1, in the positive analysis fitting direction relative to DMSO as the negative control and baseline of activity. Using a type of binding reporter, loss-of-signal activity can be used to understand changes in binding as they relate to gene KCNJ1. To generalize the intended target to other relatable targets, this assay endpoint is annotated to the ion channel intended target family, where the subfamily is voltage gated (Potassium).
Rat cells are incubated for 60 minutes at room temprature with Glibenclamide (0.07 nM) as ligand and Glibenclamide-d3 (30nM) as control inhibitor. Test Sample Requirements: Minimum for 1) Screen: 60 ul of 10 mM stock -OR- 1 mg (pre-weighed) for 10 uM final testing. 2) Dose Response: 90 ul of 10 mM stock -OR- 1 mg (pre-weighed) for a top concentration at 10 uM.

| SMILES | AC50 |
| --- | --- |
| O=C(/C=C/c1ccc(O)cc1)CC(=O)/C=C/c1ccc(O)cc1 | 880 nM (active) |

From PubChem BioAssay AID2284173 (EPA ToxCast)
